# Data as given in PubChem BioAssay (Tox21).
# “And” between values parts separate entries of the source, which are not always exact repeats. Equal values may be shown once. Unmarked numbers belong to inactive results. Where a call stands in place of a potency, no number is given. The source made the active and inactive calls. Unless noted, calls come from the whole dose curve; as a rule, active = well fitted curve in the direction sought with a large enough effect in the repeat runs; inconclusive = weak or mixed curves; inactive = flat fitted curve, though single readings scatter.
# Columns and labels:
# [1] = qHTS assay to test for compound auto fluorescence at 535 nm (green) in HEK293 cells (AID 720680)
# [2] = qHTS assay to test for compound auto fluorescence at 460 nm (blue) in HEK293 cell free culture (AID 720681)
# Summary of the method: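 Compounds were added to cell-free DMEM with 10% FBS and fluorescence read directly. The blue channel used 405 nm excitation and 460 nm emission, with triamterene as the reference fluorophore.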
# [3] = qHTS assay to test for compound auto fluorescence at 535 nm (green) in HEK293 cell free culture (AID 720682)
# Summary of the method: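 Read-out: 485/535 nm fluorescence intensity, calibrated against fluorescein. Medium only (DMEM + 10% FBS, no cells); test compound or DMSO vehicle added by pintool before plate reading.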
# [4] = qHTS assay to test for compound auto fluorescence at 590 nm (red) in HEK293 cell free culture (AID 720683)
# Summary of the method: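 Cell-free wells of DMEM with 10% FBS received compound, and intrinsic fluorescence was read at excitation/emission 540/590 nm. Values expressed as equivalence to Rose Bengal sodium.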
# [5] = qHTS assay to test for compound auto fluorescence at 590 nm (red) in HepG2 cell free culture (AID 720684)
# Summary of the method: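 Rose Bengal sodium served as the reference for red signal. Test compounds were dispensed into serum-containing MEM (10% FBS) without cells, and plates were read at 540/590 nm.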
# [6] = qHTS assay to test for compound auto fluorescence at 460 nm (blue) in HepG2 cell free culture (AID 720685)
# Summary of the method: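 Cell-free plates of MEM plus 10% FBS received 23 nL compound or DMSO vehicle; blue-channel (405/460 nm) intensity scored against triamterene as reference fluorophore.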
# [7] = qHTS assay to test for compound auto fluorescence at 535 nm (green) in HepG2 cell free culture (AID 720686)
# [8] = qHTS assay to test for compound auto fluorescence at 460 nm (blue) in HepG2 cells (AID 720687)
# Summary of the method: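 HepG2 cells in MEM with 10% FBS, attached overnight at 37 C, were exposed to compound or DMSO for 1 hr at 37 C, 5% CO2. Blue fluorescence was read at 405/460 nm, with triamterene as reference fluorophore.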
# [9] = molecular target: Glucocorticoid receptor (Homo sapiens) (UniProt P04150); test: qHTS assay to identify small molecule agonists of the glucocorticoid receptor (GR) signaling pathway (AID 720691; active = well fitted activation curve with a large enough effect in the signal ratio in the repeat runs, not every such curve was filed as active; inconclusive = weak or mixed curves, or effect the other way; inactive = no such curve, though single readings can be large or run the other way; the % refers to the signal ratio; note: potency is the fitted concentration of half-maximal effect)
# Sequence of Glucocorticoid receptor (Homo sapiens) (P04150 whole entry, looked up): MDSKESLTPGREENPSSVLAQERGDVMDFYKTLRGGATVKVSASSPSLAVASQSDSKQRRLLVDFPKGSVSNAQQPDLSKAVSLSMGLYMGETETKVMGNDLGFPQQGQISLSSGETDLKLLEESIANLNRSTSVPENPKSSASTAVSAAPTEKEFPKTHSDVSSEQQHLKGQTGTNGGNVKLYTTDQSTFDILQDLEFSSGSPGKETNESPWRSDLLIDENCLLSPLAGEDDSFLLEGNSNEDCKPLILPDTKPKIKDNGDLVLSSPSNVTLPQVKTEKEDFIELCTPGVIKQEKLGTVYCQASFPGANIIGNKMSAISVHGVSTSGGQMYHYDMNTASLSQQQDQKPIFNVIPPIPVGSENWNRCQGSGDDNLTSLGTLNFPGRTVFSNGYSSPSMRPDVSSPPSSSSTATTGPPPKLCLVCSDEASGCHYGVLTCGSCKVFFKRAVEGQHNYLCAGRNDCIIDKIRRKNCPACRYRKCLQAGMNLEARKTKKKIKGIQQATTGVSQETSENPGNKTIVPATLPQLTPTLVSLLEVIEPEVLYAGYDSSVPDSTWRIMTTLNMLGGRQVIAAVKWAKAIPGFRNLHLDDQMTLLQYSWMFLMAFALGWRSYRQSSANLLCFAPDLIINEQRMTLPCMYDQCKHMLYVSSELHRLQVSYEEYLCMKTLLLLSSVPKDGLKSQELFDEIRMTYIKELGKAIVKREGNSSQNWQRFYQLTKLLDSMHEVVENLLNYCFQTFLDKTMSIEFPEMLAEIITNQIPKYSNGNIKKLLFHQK
# Summary of the method: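 Agonist-mode qHTS in HeLa cells stably expressing a glucocorticoid-response-element beta-lactamase reporter. Fluorescence intensity read with FRET substrate (2 h, room temperature) after 18 h compound treatment at 37 C.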
# [10] = molecular target: Glucocorticoid receptor (Homo sapiens) (UniProt P04150); test: qHTS assay to identify small molecule antagonists of the glucocorticoid receptor (GR) signaling pathway (AID 720692; active = well fitted inhibition curve with a large enough effect in the signal ratio in the repeat runs, not every such curve was filed as active; inconclusive = weak or mixed curves, or effect the other way; inactive = no such curve, though single readings can be large or run the other way; the % refers to the signal ratio; note: potency is the fitted concentration of half-maximal effect)
# Summary of the method: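 Inhibition of dexamethasone-driven (5 nM final) beta-lactamase expression was measured in GRE-reporter HeLa cells over 18 h at 37C. Fluorescence was read after 2 h with the B/G FRET substrate at room temperature.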
SMILES,Potency [1],outcome [2],Potency [3],Potency [4],Potency [5],outcome [6],Potency [7],outcome [8],Potency [9],Potency [10],"fluorescence, % of fluorescein [1]","fluorescence, % of fluorescent control [2]","fluorescence, % of fluorescent control [4]","fluorescence, % of Rose Bengal [5]","fluorescence, % of fluorescent control [6]","fluorescence, % of fluorescein control [7]","fluorescence, % of fluorescent control [8]"
Clc1nc(Cl)c(Cl)c(Cl)c1Cl,inactive,inactive,inactive,inactive,inactive,inactive,inactive,inactive,inactive,15.6 µM (active) and 24.5 µM (active),,,,,,,
C=CC(C)(CCC=C(C)C)OC(C)=O (stereo unspecified),inactive,inactive,inactive,inactive,inactive,inactive,inactive,inactive,inactive,inactive,,,,,,,
CC(C)=CCCC(C)CCO (stereo unspecified),inactive,inactive,inactive,inactive,inactive,inactive,,inactive,,,,,,,,,
CCCC(=O)O,inactive,inactive,inactive,inactive,inactive,inactive,inactive,inactive,inactive,inactive,,,,,,,
C/C=C/C(=O)O,inactive,inactive,inactive,inactive,inactive,inactive,inactive,inactive,inactive,inactive,,,,,,,
OC(CCl)CCl,inactive,inactive,inactive,inactive,inactive,inactive,inactive,inactive,inactive,inactive,,,,,,,
COc1ccccc1/C=C/C=O,inactive,inactive,inactive,inactive,inactive,inactive,inactive,inactive,inactive,inactive,,,,,,,
Cc1ccc(C(=O)c2cc(O)c(O)c([N+](=O)[O-])c2)cc1,inactive,inactive,inactive,inactive,inactive,inactive,inactive,inactive,inactive,34.7 µM (active),,,,,,,
OC1CCCCCCCCCCC1,inactive,inactive,inactive,inactive,inactive,inactive,inactive,inactive,inactive,inactive,,,,,,,
Cc1c(C(N)=O)cc([N+](=O)[O-])cc1[N+](=O)[O-],inactive,inactive,inactive,inactive,inactive,inactive,inactive,inactive,inactive,inactive,,,,,,,
CNCCCC12CCC(c3ccccc31)c1ccccc12,inactive,inactive,inactive,inactive,inactive,inactive,inactive,inactive,inactive,inactive,,,,,,,
COc1c(Cl)c(Cl)c(Cl)c(Cl)c1Cl,inactive,inactive,inactive,inactive,inactive,inactive,inactive,inactive,inactive,inactive,,,,,,,
C[C@]12CCC(=O)C=C1CC[C@@H]1[C@@H]2C(=O)C[C@@]2(C)[C@H]1CC[C@]2(O)C(=O)CO,inactive,inactive,inactive,inactive,inactive,inactive,inactive,inactive,,9.52 µM (active) and 6.92 µM (active),,,,,,,
c1ccc2cc(Nc3ccc(Nc4ccc5ccccc5c4)cc3)ccc2c1,inactive,inactive,inactive,inactive,inactive,inactive,inactive,inactive,inactive,inactive,,,,,,,
CCOCCOCCO,inactive,inactive,inactive,inactive,inactive,inactive,inactive,inactive,inactive,inactive,,,,,,,
CCC(C)OC(=O)c1ccc(O)cc1 (stereo unspecified),inactive,inactive,inactive,inactive,inactive,inactive,inactive,inactive,inactive,inactive,,,,,,,
COc1cccc2c1C(=O)c1c(O)c3c(c(O)c1C2=O)C[C@@](O)(C(=O)CO)C[C@@H]3O[C@H]1C[C@H](N)[C@H](O)[C@H](C)O1,inactive,inactive,inactive,inactive,inactive,inactive,inactive,inactive,535 nM [inconclusive] (active) and 174 nM (active),inactive,,,,,,,
CC(C)OB(OC(C)C)OC(C)C,inactive,inactive,inactive,inactive,inactive,inactive,inactive,inactive,inactive,inactive,,,,,,,
COc1ccc(C(=O)CC(=O)c2ccc(C(C)(C)C)cc2)cc1,inactive,inactive,inactive,inactive,inactive,inactive,inactive,inactive,inactive,inactive,,,,,,,
O=C(Nc1ccc(Cl)cc1)Nc1ccc(Cl)c(Cl)c1,inactive,inactive,inactive,inactive,inactive,inactive,,inactive,,,,,,,,,
CCC(C)c1ccccc1O (stereo unspecified),inactive,inactive,inactive,inactive,inactive,inactive,inactive,inactive,inactive,inactive,,,,,,,
CC(C)OC=O,inactive,inactive,inactive,inactive,inactive,inactive,inactive,inactive,inactive,inactive,,,,,,,
O=P(O)(O)O,inactive,inactive,inactive,inactive,inactive,inactive,inactive,inactive,inactive,inactive,,,,,,,
Cc1ncc[nH]1,inactive,inactive,inactive,inactive,inactive,inactive,inactive,inactive,inactive,inactive,,,,,,,
CC(C(=O)O)c1cccc(C(=O)c2ccccc2)c1 (stereo unspecified),inactive,inactive,inactive,inactive,inactive,inactive,,inactive,,,,,,,,,

SMILES,Potency [1],outcome [2],Potency [3],Potency [4],Potency [5],outcome [6],Potency [7],outcome [8],Potency [9],Potency [10],"fluorescence, % of fluorescein [1]","fluorescence, % of fluorescent control [2]","fluorescence, % of fluorescent control [4]","fluorescence, % of Rose Bengal [5]","fluorescence, % of fluorescent control [6]","fluorescence, % of fluorescein control [7]","fluorescence, % of fluorescent control [8]"
Nc1ccc(Cl)cc1Cl,inactive,inactive,inactive,inactive,inactive,inactive,inactive,inactive,inactive,inactive,,,,,,,
Nc1ccc(S(=O)(=O)Nc2cnc3ccccc3n2)cc1,inactive,inactive,inactive,inactive,inactive,inactive,inactive,inactive,inactive,inactive,,,,,,,
O=C(OCc1ccccc1)c1ccccc1O,inactive,inactive,inactive,inactive,inactive,inactive,inactive,inactive,inactive,inactive,,,,,,,
CCC(C)CO (stereo unspecified),inactive,inactive,inactive,inactive,inactive,inactive,inactive,inactive,inactive,inactive,,,,,,,
O=C=Nc1ccc(Cc2ccc(N=C=O)cc2)cc1,inactive,inactive,inactive,inactive,inactive,inactive,inactive,inactive,inactive,inactive,,,,,,,
c1ccc2c(c1)Oc1ccccc1S2,inactive,inactive,inactive,inactive,inactive,inactive,,inactive,inactive,inactive,,,,,,,
Cn1cnc([N+](=O)[O-])c1Sc1ncnc2nc[nH]c12,inactive,inactive,inactive,inactive,inactive,inactive,,inactive,inactive,,,,,,,,
CC(=O)C1(C)CC2=C(CCCC2(C)C)CC1C (stereo unspecified),inactive,inactive,inactive,inactive,inactive,inactive,,inactive,inactive,inactive,,,,,,,
Cc1ccc2c(n1)Oc1ccc(C(C)C(=O)OCC(=O)N(C)C)cc1C2 (stereo unspecified),inactive,inactive,inactive,inactive,inactive,inactive,,inactive,inactive,inactive,,,,,,,
Nc1ccccc1N,inactive,inactive,inactive,inactive,inactive,inactive,,inactive,inactive,,,,,,,,
O=C(/C=C/C=C/c1ccc2c(c1)OCO2)N1CCCCC1,inactive,inactive,inactive,inactive,inactive,inactive,,inactive,,,,,,,,,
CCCCC(CC)COP(=O)(OCC(CC)CCCC)OCC(CC)CCCC (stereo unspecified),inactive,inactive,inactive,inactive,inactive,inactive,,inactive,inactive,inactive,,,,,,,
Brc1cc(Oc2cc(Br)c(Br)c(Br)c2Br)c(Br)c(Br)c1Br,inactive,inactive,inactive,inactive,inactive,inactive,,inactive,inactive,inactive,,,,,,,
CCCCC(CC)COC(=O)c1ccc(N(C)C)cc1 (stereo unspecified),inactive,inactive,inactive,inactive,inactive,inactive,,inactive,inactive,inactive,,,,,,,
CN(C)c1nc(N(C)C)nc(N(C)C)n1,,,,,,,,,inactive,inactive,0.0818% [at 18.6 µM] and -0.032% [at 3.72 µM],0.0543% [at 18.6 µM] and 0.0026% [at 3.72 µM],-0.0465% [at 18.6 µM] and -0.254% [at 3.72 µM],0.0258% [at 18.6 µM] and 0.364% [at 3.72 µM],0.0368% [at 18.6 µM] and -0.0793% [at 3.72 µM],-0.0261% [at 18.6 µM] and -0.0181% [at 3.72 µM],0.0942% [at 18.6 µM] and -0.004% [at 3.72 µM]
COC(=O)Nc1nc2ccc(S(=O)c3ccccc3)cc2[nH]1 (stereo unspecified),inactive,inactive,inactive,inactive,inactive,inactive,,inactive,inactive,inactive,,,,,,,
CCCCC/C=C/C=C/C=O,inactive,inactive,inactive,inactive,inactive,inactive,,inactive,inactive,49 µM (active),,,,,,,
CCCCCCCCCCCO,inactive,inactive,inactive,inactive,inactive,inactive,,inactive,,,,,,,,,
Cc1cccc(C(=O)O)c1,inactive,inactive,inactive,inactive,inactive,inactive,,inactive,,,,,,,,,
Nc1ccc(Nc2ccccc2)cc1,inactive,inactive,inactive,inactive,inactive,inactive,,inactive,inactive,,,,,,,,
C[C@]12CC[C@H]3[C@@H](CCC4=CC(=O)CC[C@@]43C)[C@@H]1CC[C@@H]2C(=O)CO,inactive,inactive,inactive,inactive,inactive,inactive,,inactive,inactive,811 nM (active) and 977 nM (active),,,,,,,
O=C1c2cccc(O)c2C(=O)c2c(O)cccc21,inactive,inactive,inactive,inactive,inactive,inactive,,inactive,,,,,,,,,
CCCCOCCOCCOCCO,inactive,inactive,inactive,inactive,inactive,inactive,,inactive,,,,,,,,,
O=C(c1ccc(OCCN2CCCCC2)cc1)c1c(-c2ccc(O)cc2)sc2cc(O)ccc12,inactive,inactive,inactive,inactive,inactive,inactive,,inactive,,,,,,,,,
